# Reference: PubChem BioAssay AID1851 (National Center for Advancing Translational Sciences (NCATS), 2009)
# Where “and” joins values, the source holds several entries; their conditions need not be identical. Equal values may be shown once. In all, about 16,000 compounds went through this assay and about 5,700 (36%) were called active. Roughly 24% stayed inconclusive and do not appear here. The list shows a part of the results. Unmarked numbers belong to inactive results. Calls come from the whole dose curve; as a rule, active = well fitted curve in the direction sought with a large enough effect; inconclusive = small, poorly fitted or top-dose-only effect, or effect the other way; inactive = no such curve, though single readings can be large or run the other way.
# Biological target: Cytochrome P450 1A2 (Homo sapiens) (UniProt P05177)
# Sequence (P05177 whole entry, looked up): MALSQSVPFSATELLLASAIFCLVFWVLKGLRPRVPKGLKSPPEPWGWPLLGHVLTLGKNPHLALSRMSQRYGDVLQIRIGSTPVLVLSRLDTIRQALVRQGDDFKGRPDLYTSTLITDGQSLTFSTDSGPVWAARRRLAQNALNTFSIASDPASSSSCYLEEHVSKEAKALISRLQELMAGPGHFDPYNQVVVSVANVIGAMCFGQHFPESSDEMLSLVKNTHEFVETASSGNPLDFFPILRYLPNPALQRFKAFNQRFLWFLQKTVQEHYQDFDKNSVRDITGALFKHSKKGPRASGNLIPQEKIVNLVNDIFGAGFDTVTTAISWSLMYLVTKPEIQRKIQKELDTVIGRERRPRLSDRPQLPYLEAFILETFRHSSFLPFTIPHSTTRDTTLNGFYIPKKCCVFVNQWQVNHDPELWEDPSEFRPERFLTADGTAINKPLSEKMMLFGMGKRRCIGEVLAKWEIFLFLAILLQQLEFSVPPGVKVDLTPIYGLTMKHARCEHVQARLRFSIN
# Experiment: Cytochrome panel assay with activity outcomes
# Conditions: recombinant CYP, pro-luciferin dealkylation, luminescence, p450-cyp1a2; series mostly up to 57.1 µM; activity, negative = inhibition: at the top concentration
# % is set by controls: 0 for no effect and ±100 for the full control effect.
Compound,AC50,"activity, negative = inhibition"
O=c1[nH][nH]cc1C=Nc1ccccc1O,10 µM (active),–
COc1cc(C(=O)N2CCC(NC(=O)C(Cc3ccc(C(C)C)cc3)NC(C)=O)CC2)cc(OC)c1OC (stereo not drawn),–,-25.5%
Clc1ccccc1-c1ccc2ncnc(NCc3cccnc3)c2c1,0.158 µM (active),–
O=C(NCCCN1CCC(Cc2ccccc2)CC1)C1CCN(S(=O)(=O)N2CCOCC2)CC1,–,-11.5%
N[C@@H](C(=O)O)c1cc(O)ccc1Cl,15.8 µM (active),–
CCCCCn1c(CN2CCN(c3cc(Cl)ccc3C)CC2)nc2c1c(=O)[nH]c(=O)n2C,–,-2.23%
CCOC(=O)CSc1cc(=O)n(C)c2cc(Cl)ccc12,1.26 µM (active),–
O=C(O)CSc1nc2ccccc2[nH]1,–,-19.8% [at 11.4 µM]
CC(=O)Nc1ccc(S(=O)(=O)N2CCN(c3nc(NC4CCCC4)c4ccccc4n3)CC2)cc1,–,-5.96%
Cc1ccc(S(=O)(=O)c2c(C)nn(C(C)(C)C)c2OC(=O)c2cccs2)cc1,–,-25.5%
COc1ccc(O)c(/C=N/NC(=O)c2ccc(OCc3cccc(Br)c3)cc2)c1,11.2 µM (active),–
O=C(O)[C@H]1CCCNC1,–,-5.56%
COc1ccccc1NC(=S)NC(=O)c1ccc(-c2ccc(Cl)cc2)o1,2.82 µM (active),–
CC1CC/C(=C\c2ccc3c(c2)OCO3)C(=O)/C1=C/c1ccc2c(c1)OCO2 (stereo not drawn),3.55 µM (active),–
CCOCCCN1C(=O)CN(C2CCCCCC2)C(=O)C1c1ccc(OC)cc1 (stereo not drawn),–,-10.7%
O=C(Oc1ccc(C(=S)N2CCOCC2)cc1Br)c1cc(Cl)ccc1Cl,–,-15.3%
CCOc1ccc(CC(=O)C2C(=O)CCCC2=O)cc1OCC,10 µM (active),–
CCOC(=O)C(=CNc1cccc(C)c1C)C(=O)OCC,–,-19.1%
C/C(CCC(=O)OC[C@@H]1O[C@H](C#Cc2ccccc2)C=C[C@@H]1Oc1ccc(C)cc1)=N/OC[C@@H](O)[C@H]1O[C@H]2OC(C)(C)O[C@H]2[C@@H]1O,–,2.38% [at 11.4 µM]
CS(=O)(=O)N1CCC2(CC1)CN(C(=O)Nc1cccc(C#N)c1)C2,–,-18.1%
COc1cccc(Nc2nc(-c3ccc(O)cc3)cs2)c1,1 µM (active),–
Cc1ccc(S(=O)(=O)NC(=O)CSc2nc3ccccc3s2)cc1,–,-28.6%
COc1ccc(/C(O)=C2/C(=O)C(=O)N(CCN3CCOCC3)C2c2ccc(C)cc2)cc1 (stereo not drawn),–,8.1%
O=C(CCN1CCN(CC(=O)Nc2ccccc2Cl)CC1)Nc1ccccc1F,–,-0.462%
CCOc1ccccc1NC(=O)CN1CCC(NC(=O)c2ccccc2)CC1,–,-24.7%

Compound,AC50,"activity, negative = inhibition"
Cc1ccccc1-c1nc(N2CCOCC2)c2ccccc2n1,2 µM (active),–
O=C(Nc1nc2ccc(F)cc2s1)C1CCCO1 (stereo not drawn),4.47 µM (active),–
CN(Cc1ccco1)c1cc(-c2ccccc2Cl)ncn1,2.51 µM (active),–
Cc1nc2c3cnn(-c4ccc(C)c(C)c4)c3ncn2n1,8.91 µM (active),–
COc1ccc(C(=O)N2CCC3(CCN(Cc4ccncc4)CC3)CC2)cc1,–,-15.5%
O=C(CCCN1CC=C(n2c(=O)[nH]c3ccccc32)CC1)c1ccc(F)cc1,–,-11% [at 25.6 µM]
COc1ccc(CC(=S)N2CCOCC2)cc1OC,–,0.556%
Cc1ccc(C2CC2C(=O)NN)cc1 (stereo not drawn),0.316 µM (active),–
Cc1cc2c(nc1C)CCCCN2C[C@H](O)CN1CCCc2nc(-c3ccc(Br)cc3)ccc21,–,-8.63% [at 11.4 µM]
C=CCN1CCN(c2nc3ccccc3nc2C#N)CC1,0.1 µM (active),–
C=CCc1cc(C=O)cc(OC)c1OCc1ccc(Cl)cc1,1.12 µM (active),–
COc1ccc(C2/C(=C(/O)c3ccccc3)C(=O)C(=O)N2c2ccccn2)c(OC)c1 (stereo not drawn),–,-28.1%
CCOC(=O)c1ccc(Nc2nc(C(=O)OCC)nc3ccccc23)cc1,0.891 µM (active),–
COc1ccc2[nH]cc(CCNc3nc(-c4ccccc4OC)nc4ccccc34)c2c1,6.31 µM (active),–
O=C(c1ccco1)N1CCC[C@@]2(CCN(c3cccc(-c4ccccc4)c3)C2)C1,15.8 µM (active),–
C=CCC(C(=O)OC)(C(=O)OC)c1ccc([N+](=O)[O-])cn1,–,-1.25%
CC1=C(C(=O)O)N2C(=O)C(NC(=O)c3ccn(C)n3)C2SC1 (stereo not drawn),–,18.7%
COc1ccc(CCN2C(=O)C(Oc3ccccc3C)C2c2ccc3c(c2)OCO3)cc1OC (stereo not drawn),–,-16.5%
O=C(NC(Cc1ccccc1)C(=O)O)/C(=C\c1ccco1)NC(=O)c1ccc(Br)cc1 (stereo not drawn),–,-18.5%
CC1(C)CC(=O)C/C(=N/NC(=O)CCCOc2ccc(Cl)cc2Cl)C1,15.8 µM (active),–
Cc1ccccc1-c1nc(NC2CC2)c2ccccc2n1,0.501 µM (active),–
O=C(NC(=S)Nc1ccc(Br)cn1)c1cncc(Br)c1,0.282 µM (active),–
Cc1cnn(-c2cc(N/N=C/c3ccccc3F)ncn2)c1,0.562 µM (active),–
COc1cc(C2C(C#N)=C(N)N(c3sc4c(c3C#N)CCCC4)C3=C2C(=O)CC(C)(C)C3)cc(OC)c1OC (stereo not drawn),–,-11%
O=C(OC1CCN(c2ncc(C(F)(F)F)cc2Cl)CC1)c1cccc(C(F)(F)F)c1,–,-26.7%

Compound,AC50,"activity, negative = inhibition"
COc1cc(NC(=O)c2cc3nc(-c4ccccc4)cc(-c4ccccc4)n3n2)cc(OC)c1OC,–,-5.57%
O=C(O)CC12C[C@H]3C[C@@H](CC(O)(C3)C1)C2,–,-11.2% [at 11.4 µM]
COc1cccc(N=c2oc3c(C)ncc(CO)c3cc2C(N)=O)c1,4.47 µM (active),–
Nc1nonc1-c1noc(CCCN2C(=O)c3ccccc3C2=O)n1,14.1 µM (active),–
COc1ccc(/C=N/NC(=O)CCCC(=O)NC2CCCCC2)cc1,11.2 µM (active),–
O=C(Nc1ccc(N2CCCCC2)cc1)c1cncc(Br)c1,4.47 µM (active),–
CCCS(=O)(=O)N1CCCC(C(=O)NCCN(C)Cc2ccccc2)C1 (stereo not drawn),–,-18.5%
COc1ccc(-c2nc3cnc(Oc4cccc(Cl)c4)nc3n(C[C@H]3CCCO3)c2=O)cc1,5.01 µM (active),–
Cc1ccc(S(=O)(=O)Nc2nc(C)c(NC(=O)Nc3ccc(Cl)cc3Cl)s2)cc1,–,-25.6%
Cc1ccccc1S(=O)(=O)Oc1ccccc1C(=O)Oc1ccccc1,3.55 µM (active),–
CCn1c(SCC(=O)c2ccccc2)nnc1-c1cccs1,3.55 µM (active),–
c1ccc2nc(-c3ccncc3)ccc2c1,1 µM (active),–
C/C(CCC(=O)OC[C@@H]1O[C@H](C#Cc2ccccc2)C=C[C@@H]1Oc1ccc(C)cc1)=N/O[C@@H](C)CN1CCCc2nc(C)c(C)cc21,–,-8.42% [at 11.4 µM]
COc1ccc(/C=C/C(=O)Oc2cccc(/C=N/NC(=O)COc3c(C)cccc3C)c2)cc1,–,-9.66%
Cc1ccccc1-n1nc2c(c1NC(=O)c1ccc(S(=O)(=O)N(C)C)cc1)CSC2,–,-8.24%
COc1ccc(NC(=O)N2CCCC3(CCN(C(=O)c4cnccn4)CC3)C2)cc1,–,-15.4%
COc1ccc(COc2ccsc2C(=O)Nc2ccc(Cl)c(Cl)c2)cc1,3.16 µM (active),–
C#C[C@]1(O)CC[C@@H]2[C@H]3CCC4=Cc5oncc5C[C@]4(C)[C@@H]3CC[C@@]21C,10 µM (active),–
O=C(N/N=C1/C[C@@H](O)[C@@H](O)[C@@H]2[C@H]3C(=O)N(c4ccc(F)cc4F)C(=O)[C@@H]3CC[C@H]12)OCc1ccccc1,–,-2.59% [at 11.4 µM]
C[C@@]1(C(NC(=O)c2cccs2)c2ccc(-c3ccccc3)cc2)C[C@H]1C1CCCCC1 (stereo partly drawn),–,-11%
Cc1cc(NC(=O)CSc2nnc(-c3ccccc3)n2Cc2ccco2)no1,–,-10.2%
Cc1noc(C)c1-c1nc(NCc2cccs2)c2ccccc2n1,0.2 µM (active),–
CSc1nc2c(c(C(F)(F)F)n1)CC(C)CC2 (stereo not drawn),25.1 µM (active),–
Cn1c(=O)cc(SCC(=O)NCCCN2CCOCC2)c2ccc(Cl)cc21,–,-14.7%
CCCCNC(=O)NS(=O)(=O)c1ccc(C(=O)OC(C)C)o1,–,-8.46%

Compound,AC50,"activity, negative = inhibition"
COc1ccc(-c2nc3cnc(N4CCN(C)CC4)nc3n(CCC#N)c2=O)cc1,–,-15.1%
CCC(C)(NC(=O)c1ccccn1)C(=O)NC1CCCCC1 (stereo not drawn),–,-23.3%
Cc1ccc(SCC(=O)NNC(=O)C2CCCCC2)cc1,–,-15.2%
O=C(CN1CCN(Cc2ccccc2)CC1)c1ccc(Br)cc1,–,-14.4%
CSc1nc(Cl)cc(N(CCO)CCO)n1,–,0.0544%
O=S(=O)(NCc1cc(-c2ccccc2Cl)no1)c1ccc(Cl)cc1,1 µM (active),–
CCSc1nc2c(c(=O)[nH]1)C(c1ccncc1)C(C(=O)OC(C)C)=C(C)N2 (stereo not drawn),15.8 µM (active),–
CN1/C(=C\C=[N+](C)c2ccccc2)C(C)(C)c2ccccc21,–,-11.3%
CCOC(=O)C1=NO[C@@]2(C=C(Br)C3(OCCCO3)[C@H]3O[C@H]32)C1,–,1.82% [at 11.4 µM]
CC(C)CN1CCCC2(CCN(C(=O)c3csnn3)CC2)C1,–,-9.16%
O=C(OCCNC(=O)c1ccc2ccccc2n1)c1ccc(F)cc1,1.12 µM (active),–
Fc1ccc(Nc2ncncc2-c2ccoc2)cc1,0.316 µM (active),–
C/C(CCN1CCCc2nc(C)c(C)cc21)=N\O[C@@H](C)c1cn([C@H](CO)Cc2ccccc2)nn1,–,-5.46% [at 11.4 µM] and -2.73% [at 11.4 µM]
CC(C)CN1CCCC2(CCN(C(=O)c3cccc(F)c3)CC2)C1,–,7.46%
COc1cccc(C2C(C(=O)c3cc4ccccc4o3)=C(O)C(=O)N2c2cc(C)on2)c1OC (stereo not drawn),–,-22.3%
CC(=O)c1[nH]c(C)c(C(C)=O)c1C,0.708 µM (active),–
CC(=O)N(/N=C1\Sc2ccccc2C1=O)c1ccccc1C,14.1 µM (active),–
CN(C)c1ncc2nc(-c3ccc(F)cc3)c(=O)n(Cc3cccs3)c2n1,1 µM (active),–
Cc1cccc(NS(=O)(=O)c2c(C)n[nH]c2C)c1,–,-19.9%
CN(C)Cc1ccccc1-c1cc(NCc2ccccc2)ncn1,–,-21%
O=C(NCCN1CCN(C(=O)C(c2ccccc2)c2ccccc2)CC1)C(=O)Nc1ccccc1,–,-23%
O=C(c1ccccc1)c1ccc(OCCn2cnc3ccccc3c2=O)cc1,–,-15.9%
Cn1ncc([N+](=O)[O-])c1C(=O)Nc1ccc2c(c1)OCCO2,1.26 µM (active),–
